In publication PMC7819943, “Rice protein-binding microarrays: a tool to detect cis-acting elements near promoter regions in rice”:
The full ranking holds about 68,000 sequences; the median of “fluorescence intensity (a.u.)” is about 9,100, and the highest 2% start at about 16,000. The sample as a whole holds a higher share of the highest values than the screen did.

target: OsWRKY34 (Oryza sativa, UniProt Q0JBA9 1-250); assay: protein-binding microarray (RPBM); PBS, 2% BSA, 51.3 ng/ul salmon testes DNA, 50 uM zinc acetate, 200 nM TF, 25 C, 1 h; high values mean tight binding; settings: protein: recombinant; tags: N-terminal polyhistidine and DsRed monomer fusion (pET32a); label: CyDye5-dUTP incorporated in the synthesized complementary strand; 3' TTTTT single-stranded linker to array surface; dsDNA, one strand shown
Sequence (Q0JBA9 entry or part of it): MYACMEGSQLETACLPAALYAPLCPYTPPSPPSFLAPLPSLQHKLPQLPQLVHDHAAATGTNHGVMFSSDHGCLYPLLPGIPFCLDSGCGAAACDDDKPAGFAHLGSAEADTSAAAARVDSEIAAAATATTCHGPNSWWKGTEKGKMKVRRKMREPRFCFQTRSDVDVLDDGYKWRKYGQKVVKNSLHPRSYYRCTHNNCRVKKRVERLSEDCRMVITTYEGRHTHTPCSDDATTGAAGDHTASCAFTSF
Method in brief: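 The binding signal is fluorescence intensity per feature, in arbitrary units, read on an Axon 4000B scanner. Polyhistidine- and DsRed-tagged transcription factors (N-terminal fusions) from E. coli BL21-CodonPlus were purified on Ni–NTA and applied at 200 nM for 1 h at 25 °C to a double-stranded, BSA-blocked custom Agilent array in buffer with 50 µM zinc acetate.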

| Sequence | binding signal |
| --- | --- |
| TCTTACTTGCATGTGAACACCTCTTTGTCGGTTTTTCCATCGGAGTCACCTAGTGCAG | 10400 fluorescence intensity (a.u.) |
| CCACCACCACCACGCCACGGCAGCCGCACCGCACCGCACCCGGAGTCACCTAGTGCAG | 8390 fluorescence intensity (a.u.) |
| TTTATTTTTTTTGTTACTTTTGGGATAAATTTACAATTACCGGAGTCACCTAGTGCAG | 9060 fluorescence intensity (a.u.) |
| TCCTTCTGTCACCATTCGATTCCCAAACTCTCGCCGCCGCCGGAGTCACCTAGTGCAG | 9140 fluorescence intensity (a.u.) |
| GTATGGTTGGTTGGTTGGTTTGTTGGGTTTCTCCCCGGCCCGGAGTCACCTAGTGCAG | 33300 fluorescence intensity (a.u.) |
| ATCAAACCACTTCCATCTCTCAATTCTCAAGCACACACACCGGAGTCACCTAGTGCAG | 8310 fluorescence intensity (a.u.) |
| AGCATCCGAATCCGGCCACCTCATCATCTCGCCTCGCTTCCGGAGTCACCTAGTGCAG | 16900 fluorescence intensity (a.u.) |
| TATTTTTTGCTATTATCTTTCGTGTAAGCTATTTCTCTATCGGAGTCACCTAGTGCAG | 9170 fluorescence intensity (a.u.) |
| TATCGTGCTTCCATGTGCACAGATCGATCAAACTCGCATGCGGAGTCACCTAGTGCAG | 9270 fluorescence intensity (a.u.) |
| ATCACGGGATTACACAGCAAAGTAGCAAAGCTAAATTTTACGGAGTCACCTAGTGCAG | 63700 fluorescence intensity (a.u.) |
| TGGGTTGGGATTTGTGCTTGTTTTTTTTTTTTGTGCGTGTCGGAGTCACCTAGTGCAG | 16600 fluorescence intensity (a.u.) |
| GAGTTATCCTCACCACCCACCGCTCGTCGCCTCCACTCCGCGGAGTCACCTAGTGCAG | 8120 fluorescence intensity (a.u.) |
| TCTCTCTCTCGTGCGTCACCTCCTCGCGTGCTCAGCGCCGCGGAGTCACCTAGTGCAG | 8780 fluorescence intensity (a.u.) |
| ATTTTTACCCTTCTCCTGTGTTTTTGTTGCTGTGATTCAACGGAGTCACCTAGTGCAG | 8570 fluorescence intensity (a.u.) |
| AAGGGTTATCGACCTACGCCTGCTGGCCCTTTTCGGCTTTCGGAGTCACCTAGTGCAG | 9300 fluorescence intensity (a.u.) |
| TTCAGAGTATTGTGATCCTTAAATCGAACCGTTGACTCTACGGAGTCACCTAGTGCAG | 9490 fluorescence intensity (a.u.) |
| ATCGTCCTCTGCACCTGCACACATCATCACTGGGACAACCCGGAGTCACCTAGTGCAG | 8140 fluorescence intensity (a.u.) |
| ACTGTGGTTTCTAGTGGGTTTTATTATTTTATAATTTGTACGGAGTCACCTAGTGCAG | 8480 fluorescence intensity (a.u.) |
| GCGCCGTCCCTTCGGGCCCACAAGCCGTCCACCCACTTCCCGGAGTCACCTAGTGCAG | 11300 fluorescence intensity (a.u.) |
| GTGATTGGATGGGTAGTGGAGACAGGTGGGAAAAATGAATCGGAGTCACCTAGTGCAG | 8510 fluorescence intensity (a.u.) |
| GAACTTTTCCTGGATGGTGATCCTTCTTTTGGCCTTCTTTCGGAGTCACCTAGTGCAG | 10500 fluorescence intensity (a.u.) |

| Sequence | binding signal |
| --- | --- |
| ACATACACTACACACCCTGTTCTTGCAGTACGCCAATTAACGGAGTCACCTAGTGCAG | 9780 fluorescence intensity (a.u.) |
| CGGGCGGGTCAAGGTCTCCTCCTCTCTCGTCGGCGACCTCCGGAGTCACCTAGTGCAG | 10900 fluorescence intensity (a.u.) |
| GTTTGTCCCTTTTGACATATGAACTCTTCTCCATGATTTCCGGAGTCACCTAGTGCAG | 8060 fluorescence intensity (a.u.) |
| TAACACCGTTGACTTTTTAGCTCATGTTTGACCATTCGTCCGGAGTCACCTAGTGCAG | 27400 fluorescence intensity (a.u.) |
| AGTTGATCGCGGTCAAATCGTCACGTTAGTTGAACCCGGTCGGAGTCACCTAGTGCAG | 8260 fluorescence intensity (a.u.) |
| CTTTTTTCTCTGCGGGTTCTTCAATTATTCAGGGTTTCTTCGGAGTCACCTAGTGCAG | 16800 fluorescence intensity (a.u.) |
| GTGGCCTTTGGGAGCGGTGACCTGCTGCTCCATCCTTCATCGGAGTCACCTAGTGCAG | 9620 fluorescence intensity (a.u.) |
| ACGACAAGAACCACCTCTCTCTCTCTCTCTCACTGTCCACCGGAGTCACCTAGTGCAG | 9040 fluorescence intensity (a.u.) |
| CCACGTAGGCGCCACGTCAGCCAAAACCGCTCTTAAAACCCGGAGTCACCTAGTGCAG | 8110 fluorescence intensity (a.u.) |
| GAACGGTCAAACATGTGTTAAAAAGTCAACGGTGTTAAACCGGAGTCACCTAGTGCAG | 9470 fluorescence intensity (a.u.) |
| AGCTTCCTCCGTTTTTTTCTTTCTTTCTTTCTTTTTTTTTCGGAGTCACCTAGTGCAG | 11800 fluorescence intensity (a.u.) |
| TGGCTCTCTCGCTCCTATGTGGCTATGTCTGTCTACCTAACGGAGTCACCTAGTGCAG | 10800 fluorescence intensity (a.u.) |
| ACGCGCGGCCTAGTTGTGTGTGGGTGTGTGAGGTGAGGGGCGGAGTCACCTAGTGCAG | 11000 fluorescence intensity (a.u.) |
| TTCATATTCTTTTTTTTTTCGAGGTCATACTTTTTAATTCCGGAGTCACCTAGTGCAG | 12200 fluorescence intensity (a.u.) |
| TATAGTAGTATGGGTGGAGATTTATATTTTTCTCTCGATTCGGAGTCACCTAGTGCAG | 8940 fluorescence intensity (a.u.) |
| GTGGGCTGGGCTTCTTCTTCGTCGTCTCATACCAATCGTGCGGAGTCACCTAGTGCAG | 17100 fluorescence intensity (a.u.) |
| GGCTGCTATATTGACCTTGCTCTTATTCCTTCATTCAATTCGGAGTCACCTAGTGCAG | 10500 fluorescence intensity (a.u.) |
| AAACTGCACTACTTTATCTTGGTTGTCTTTAGCATAAGAACGGAGTCACCTAGTGCAG | 12100 fluorescence intensity (a.u.) |
| TGTACTGTAGGGGTGGGATTGTGATTGGAAAATGAATGAACGGAGTCACCTAGTGCAG | 18600 fluorescence intensity (a.u.) |
| CCGTTACATGACGTGGGCCCCACCCAGCCGCGCCAGCCCACGGAGTCACCTAGTGCAG | 8450 fluorescence intensity (a.u.) |
| CCTCTCTTTCTCTCACTCTCTGTGACTCTTGTCTTTTTGTCGGAGTCACCTAGTGCAG | 8390 fluorescence intensity (a.u.) |
